In PubChem BioAssay (EPA / NIEHS) one finds outcome data, which are given here for two compounds.

The assay can be described thus: CCTE_Deisenroth_DEVTOX-GLR_Pluri_CellCount: Viability Assessment in CCTE's DevTox GLR-Pluri Assay Evaluation of Total Cell Counts, Deisenroth Lab (AID 2284430). A digest of the protocol: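 Cytotoxicity readout: fluorescent nuclei counts by high-content imaging, expressed as percent change relative to 0.2% DMSO. Human RUES2-GLR pluripotent line differentiated 48 h, dosed twice at 24-h intervals across 1 nM - 200 uM (10 points).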

Active and inactive are the calls of the source. The calls were made as follows: active = hit-call score of the fitted dose curve at least 0.9, where 1 is the maximum; inactive = score below 0.9.

For `CC(O)CO` (configuration not stated), the call was inactive.

As for `C[C@@H]1C[C@H]2[C@@H]3CCC4=CC(=O)C=C[C@]4(C)[C@@]3(F)[C@@H](O)C[C@]2(C)[C@@]1(O)C(=O)COP(=O)(O)O`, the call was inactive.
